Measured values reported in PubChem BioAssay (EPA / NIEHS).
Active and inactive are the calls of the source. Rule for the calls: active = hit-call score of the fitted dose curve at least 0.9, where 1 is the maximum; inactive = score below 0.9.

Key:
Conditions in all cases: mRNA level, 48 h; actives raise or lower the signal
[1] = read-out: Cytochrome P450 3A4 (Homo sapiens) (UniProt P08684); experiment: LTEA_HepaRG_CYP3A4: Life Technologies and Expression Analysis (LTEA) Assay for CYP3A4 using HepaRG (AID 2283487)
Summary of the method: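 Differentiated HepaRG cells, plated 48 h, then dosed 48 h in serum-free induction medium with 0.5% DMSO, 8 half-log concentrations up to 100 uM, duplicate. CYP3A4 mRNA by qRT-PCR, normalized to ACTB/GAPDH/POLR2A; bidirectional fit versus DMSO.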

[2] = read-out: DNA damage-inducible transcript 3 (DDIT3), DDIT3 (gene 1649); experiment: LTEA_HepaRG_DDIT3: Life Technologies and Expression Analysis (LTEA) Assay for DNA damage-inducible transcript 3 (DDIT3) using HepaRG (AID 2283488)
Summary of the method: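 DDIT3 transcript was quantified by qRT-PCR with ACTB/GAPDH/POLR2A normalization after 48 h chemical treatment of differentiated HepaRG cells in 0.5% DMSO. Dosing was eight-point, half-log, top 100 uM, duplicate wells. Curves fitted bidirectionally versus DMSO.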

[3] = read-out: Pro-epidermal growth factor (Homo sapiens) (UniProt P01133); experiment: LTEA_HepaRG_EGF: Life Technologies and Expression Analysis (LTEA) Assay for Epidermal growth factor (EGF) using HepaRG (AID 2283489)
Summary of the method: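 HepaRG cells (~100,000/well, 48 h pre-culture) exposed in duplicate for 48 h in serum-free induction medium to 8 half-log concentrations up to 100 uM in 0.5% DMSO. EGF mRNA by qRT-PCR, normalized to ACTB/GAPDH/POLR2A; bidirectional fit versus DMSO.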

[4] = read-out: Early growth response protein 1 (EGR1) transcription factor, EGR1 (gene 1958); experiment: LTEA_HepaRG_EGR1: Life Technologies and Expression Analysis (LTEA) Assay for Early growth response protein 1 (EGR1) transcription factor using HepaRG (AID 2283490)
Summary of the method: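 EGR1 expression change in human HepaRG after 48 h chemical exposure, assessed by housekeeping-normalized qRT-PCR; concentration-response up to 100 uM, fitted in both directions against DMSO controls.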

[5] = read-out: Ezrin (EZR), EZR (gene 7430); experiment: LTEA_HepaRG_EZR: Life Technologies and Expression Analysis (LTEA) Assay for Ezrin (EZR) using HepaRG (AID 2283491)
Summary of the method: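 EZR transcript levels came from Fluidigm qRT-PCR and were normalized to three housekeeping genes after 48 h chemical exposure of HepaRG cells. Dosing used an 8-point half-log series with a 100 uM top concentration in 0.5% DMSO, tested in duplicate; both directions were fitted versus vehicle.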

CYP3A5 (gene 1577) = experiment: LTEA_HepaRG_CYP3A5: Life Technologies and Expression Analysis (LTEA) Assay for CYP3A5 using HepaRG (AID 2283493)
Summary of the method: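 mRNA levels were quantified by qRT-PCR on Fluidigm arrays and normalized to three housekeeping genes. Differentiated HepaRG cells received 48 h exposure (top 100 uM, half-log steps, 0.5% DMSO vehicle, duplicate); bidirectional fitting versus DMSO.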

[6] = read-out: Fatty Acid-Binding Protein 1 (FABP1), FABP1 (gene 2168); experiment: LTEA_HepaRG_FABP1: Life Technologies and Expression Analysis (LTEA) Assay for Fatty Acid-Binding Protein 1 (FABP1) using HepaRG (AID 2283494)
Summary of the method: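 Values reflect bidirectional concentration-response fitting of FABP1 mRNA change against 0.5% DMSO controls. Human HepaRG cultures received eight half-log doses (top 100 uM) for 48 h; expression quantified by TaqMan qRT-PCR with housekeeping-gene normalization.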

[7] = read-out: Cytochrome P450 4A22 (Homo sapiens) (UniProt Q5TCH4); experiment: LTEA_HepaRG_CYP4A22: Life Technologies and Expression Analysis (LTEA) Assay for Cytochrome P450 4A22 (CYP4A22) using HepaRG (AID 2283495)
Summary of the method: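 Differentiated HepaRG cells in serum-free induction medium exposed 48 h in duplicate to eight half-log concentrations up to 100 uM in 0.5% DMSO. CYP4A22 mRNA quantified by TaqMan qRT-PCR, normalized to ACTB, GAPDH and POLR2A; bidirectional fit versus DMSO.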

[8] = read-out: Cytochrome P450 7A1 (Homo sapiens) (UniProt P22680); experiment: LTEA_HepaRG_CYP7A1: Life Technologies and Expression Analysis (LTEA) Assay for Cytochrome P450 7A1 (CYP7A1) using HepaRG (AID 2283496)
Summary of the method: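 HepaRG, 48 h exposure, 8-pt half-log series from 100 uM, 0.5% DMSO vehicle, duplicates. Readout: TaqMan qRT-PCR mRNA vs three housekeeping genes; bidirectional curve fit against DMSO baseline.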

[9] = read-out: Glutathione S-Transferase (GSTA2), GSTA2 (gene 2939); experiment: LTEA_HepaRG_GSTA2: Life Technologies and Expression Analysis (LTEA) Assay for Glutathione S-Transferase (GSTA2) using HepaRG (AID 2283497)
Summary of the method: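 Oxidative-stress marker GSTA2 is quantified by TaqMan qRT-PCR in HepaRG cultures treated 48 h across an eight-point range to 100 uM. Expression is normalized to endogenous controls and compared with 0.5% DMSO vehicle.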

[10] = read-out: Glutamate-cysteine ligase catalytic (GCLC), GCLC (gene 2729); experiment: LTEA_HepaRG_GCLC: Life Technologies and Expression Analysis (LTEA) Assay for Glutamate-cysteine ligase catalytic (GCLC) using HepaRG (AID 2283498)
Summary of the method: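 Oxidative-stress marker GCLC is measured as mRNA change in human HepaRG liver cells after 48 h chemical treatment in 0.5% DMSO, eight concentrations from 100 uM. Activity is fitted bidirectionally against vehicle.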

[11] = read-out: growth arrest and DNA damage 45 (GADD45G), GADD45G (gene 10912); experiment: LTEA_HepaRG_GADD45G: Life Technologies and Expression Analysis (LTEA) Assay for growth arrest and DNA damage 45 (GADD45G) using HepaRG (AID 2283499)
Summary of the method: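 Differentiated human HepaRG cells, 48 h post-plating, exposed 48 h in serum-free induction medium to 8 half-log concentrations (top 100 uM, 0.5% DMSO) in duplicate. GADD45G mRNA measured by Fluidigm TaqMan qRT-PCR, normalized to ACTB, GAPDH, POLR2A; bidirectional fit versus DMSO.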

[12] = read-out: Glutamate-cysteine ligase regulatory (GCLM), GCLM (gene 2730); experiment: LTEA_HepaRG_GCLM: Life Technologies and Expression Analysis (LTEA) Assay for Glutamate-cysteine ligase regulatory (GCLM) using HepaRG (AID 2283500)
Summary of the method: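 GCLM expression quantified by qRT-PCR, normalized to three housekeeping genes, after 48 h chemical treatment of HepaRG cells in duplicate at 8 concentrations (top 100 uM, half-log steps, 0.5% DMSO). Changes fitted both directions against vehicle.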

[13] = read-out: Glutathione S-transferase M3 (GSTM3), GSTM3 (gene 2947); experiment: LTEA_HepaRG_GSTM3: Life Technologies and Expression Analysis (LTEA) Assay for Glutathione S-transferase M3 (GSTM3) using HepaRG (AID 2283501)
Summary of the method: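 Differentiated human HepaRG cells were exposed in duplicate for 48 h in serum-free induction medium, 8 points from 100 uM top in half-log steps, 0.5% DMSO. GSTM3 mRNA was measured by TaqMan qRT-PCR, normalized to ACTB, GAPDH and POLR2A; bidirectional fit versus DMSO.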

[14] = read-out: Heat shock 70 kDa protein 1 (HSPA1A), gene 3303; experiment: LTEA_HepaRG_HSPA1A: Life Technologies and Expression Analysis (LTEA) Assay for Heat shock 70 kDa protein 1 (HSPA1A) using HepaRG (AID 2283502)
Summary of the method: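 HSPA1A expression measured by qRT-PCR with ACTB/GAPDH/POLR2A normalization; curves fitted in both directions relative to DMSO vehicle. Exposure: 48 h in HepaRG cells, duplicate 8-point half-log series from 100 uM, 0.5% DMSO, serum-free induction medium.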

[15] = read-out: Hypoxia-inducible factor 1-alpha (Homo sapiens) (UniProt Q16665); experiment: LTEA_HepaRG_HIF1A: Life Technologies and Expression Analysis (LTEA) Assay for Hypoxia-inducible factor 1 (HIF1A) Trancription factor using HepaRG (AID 2283503)
Summary of the method: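 HIF1A transcript level read by qRT-PCR (ACTB, GAPDH, POLR2A normalization) after 48 h chemical exposure of HepaRG cultures. Eight half-log concentrations, top 100 uM, 0.5% DMSO vehicle, duplicates; bidirectional curve fit against DMSO baseline.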

[16] = read-out: 3-Hydroxy-3-Methylglutaryl-CoA Synthase 2 (HMGCS2), HMGCS2 (gene 3158); experiment: LTEA_HepaRG_HMGCS2: Life Technologies and Expression Analysis (LTEA) Assay for 3-Hydroxy-3-Methylglutaryl-CoA Synthase 2 (HMGCS2) using HepaRG (AID 2283504)
Summary of the method: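 Human HepaRG cells in serum-free induction medium were exposed in duplicate for 48 h to 8-point half-log series from 100 uM top in 0.5% DMSO. HMGCS2 mRNA measured by TaqMan qRT-PCR, normalised to ACTB, GAPDH, POLR2A; bidirectional fit versus DMSO.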

HGF (gene 3082) = experiment: LTEA_HepaRG_HGF: Life Technologies and Expression Analysis (LTEA) Assay for Hepatocyte Growth Facto (HGF) using HepaRG (AID 2283505)
Summary of the method: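 Differentiated HepaRG cells in serum-free induction medium exposed 48 h in duplicate, 8 half-log concentrations from 100 uM in 0.5% DMSO. HGF mRNA by qRT-PCR, normalised to ACTB, GAPDH, POLR2A; bidirectional fitting.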

Measured: AC50

Chain of Hypoxia-inducible factor 1-alpha (Homo sapiens) (Q16665 whole entry, looked up): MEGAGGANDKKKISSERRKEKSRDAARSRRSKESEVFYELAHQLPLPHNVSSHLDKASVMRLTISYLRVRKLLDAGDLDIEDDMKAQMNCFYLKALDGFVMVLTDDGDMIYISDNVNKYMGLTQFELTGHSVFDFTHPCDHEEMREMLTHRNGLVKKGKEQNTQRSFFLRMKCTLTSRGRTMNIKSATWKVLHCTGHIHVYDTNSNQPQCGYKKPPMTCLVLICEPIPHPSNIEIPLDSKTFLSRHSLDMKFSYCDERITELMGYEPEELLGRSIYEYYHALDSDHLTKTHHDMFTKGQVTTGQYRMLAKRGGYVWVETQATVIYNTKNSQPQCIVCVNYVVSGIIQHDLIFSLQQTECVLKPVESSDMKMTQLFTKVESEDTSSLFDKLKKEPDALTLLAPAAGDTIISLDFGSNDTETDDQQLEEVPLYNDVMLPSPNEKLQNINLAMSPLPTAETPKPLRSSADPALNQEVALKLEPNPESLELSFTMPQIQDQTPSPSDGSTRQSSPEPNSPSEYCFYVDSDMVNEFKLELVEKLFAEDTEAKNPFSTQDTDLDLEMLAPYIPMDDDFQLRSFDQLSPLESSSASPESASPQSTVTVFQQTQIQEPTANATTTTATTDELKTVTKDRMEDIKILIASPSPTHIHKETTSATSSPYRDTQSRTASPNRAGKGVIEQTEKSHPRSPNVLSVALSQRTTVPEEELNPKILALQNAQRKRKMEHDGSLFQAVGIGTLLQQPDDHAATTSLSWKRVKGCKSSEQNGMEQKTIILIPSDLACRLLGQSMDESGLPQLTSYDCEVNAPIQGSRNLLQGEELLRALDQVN
Chain of Cytochrome P450 3A4 (Homo sapiens) (P08684 whole entry, looked up): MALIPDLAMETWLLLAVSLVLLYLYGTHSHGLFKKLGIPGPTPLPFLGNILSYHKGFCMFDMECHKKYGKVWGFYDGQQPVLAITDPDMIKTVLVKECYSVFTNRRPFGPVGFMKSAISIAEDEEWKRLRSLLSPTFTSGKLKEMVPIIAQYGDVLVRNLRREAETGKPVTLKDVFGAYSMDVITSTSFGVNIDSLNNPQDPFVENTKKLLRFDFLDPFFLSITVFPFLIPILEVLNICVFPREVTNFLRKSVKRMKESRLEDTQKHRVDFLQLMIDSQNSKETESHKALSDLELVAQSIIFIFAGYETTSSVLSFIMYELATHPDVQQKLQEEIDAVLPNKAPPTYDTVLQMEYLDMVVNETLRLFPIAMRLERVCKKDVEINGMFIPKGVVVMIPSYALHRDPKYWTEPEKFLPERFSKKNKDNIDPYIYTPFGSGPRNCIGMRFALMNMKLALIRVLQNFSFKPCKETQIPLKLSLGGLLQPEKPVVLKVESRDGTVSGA

O=C(O)C(F)(F)C(F)(F)C(F)(F)C(F)(F)C(F)(F)C(F)(F)C(F)(F)C(F)(F)C(F)(F)F
inactive: [4] | [12] | [14] | [15]
active: [1] 75.8 µM | [2] 17 µM | [3] 76.1 µM | [5] 11.5 µM | CYP3A5 (gene 1577) 94.1 µM | [6] 33.7 µM | [7] 79.7 µM | [8] 27.6 µM | [9] 35.5 µM | [10] 85.4 µM | [11] 19.4 µM | [13] 74.8 µM | [16] 34 µM | HGF (gene 3082) 89.8 µM

O=C(NC(=O)c1cc(F)c(F)cc1Cl)Nc1cc(F)ccc1N1CCC(C(=O)O)CC1
active: [7] 7.84 µM | [8] 6.6 µM | [16] 20.3 µM
inactive: [1] | [2] | [3] | [4] | [5] | CYP3A5 (gene 1577) | [6] | [9] | [10] | [11] | [12] | [13] | [14] | [15] | HGF (gene 3082)

COc1ccc(O)c(C(C)(C)C)c1
active: [1] 66.4 µM
inactive: [2] | [3] | [4] | [5] | CYP3A5 (gene 1577) | [6] | [7] | [8] | [9] | [10] | [11] | [13] | [14] | [15] | [16] | HGF (gene 3082)

Cc1cc2c3c(c1)C(c1ccccc1)=N[C@@H](NC(=O)c1ccncc1)C(=O)N3CC2
active: [1] 3.86 µM | [2] 75.6 µM | [5] 50 µM | [6] 50 µM | [7] 36 µM | [8] 50 µM | [14] 50 µM | [16] 71.2 µM
inactive: [3] | [4] | CYP3A5 (gene 1577) | [9] | [10] | [11] | [13] | [15] | HGF (gene 3082)

ClC1=C(Cl)[C@]2(Cl)[C@@H]3[C@@H]4C[C@@H]([C@H]5O[C@@H]45)[C@@H]3[C@@]1(Cl)C2(Cl)Cl
active: [2] 62.8 µM | [6] 0.0265 µM | [7] 34.2 µM | [8] 0.0248 µM | [9] 50 µM | [15] 0.0315 µM | [16] 50 µM
inactive: [3] | [4] | [5] | CYP3A5 (gene 1577) | [10] | [11] | [13] | [14] | HGF (gene 3082)

Clc1ccc(C(c2ccccc2Cl)C(Cl)(Cl)Cl)cc1 (stereo not drawn)
active: [1] 2.46 µM | [2] 74.6 µM | [4] 11.9 µM | [6] 33.9 µM | [8] 15.3 µM | [11] 90 µM | [14] 12 µM | [16] 50 µM
inactive: [3] | [5] | CYP3A5 (gene 1577) | [9] | [10] | [13] | [15] | HGF (gene 3082)

O=S(=O)(O)C(F)(F)C(F)(F)C(F)(F)C(F)(F)F
inactive: [1] | [2] | [3] | [4] | [5] | CYP3A5 (gene 1577) | [6] | [7] | [8] | [9] | [10] | [11] | [12] | [13] | [14] | [15] | [16] | HGF (gene 3082)

Cc1ccccc1[N+](=O)[O-]
inactive: [1] | [2] | [3] | [4] | [5] | CYP3A5 (gene 1577) | [6] | [7] | [8] | [9] | [10] | [11] | [12] | [13] | [14] | [15] | [16] | HGF (gene 3082)

Oc1ccc(C(c2ccc(O)cc2)(C(F)(F)F)C(F)(F)F)cc1
active: [1] 81.7 µM | [2] 79.3 µM | [3] 80.1 µM | [4] 81.5 µM | CYP3A5 (gene 1577) 80.2 µM | [6] 92.5 µM | [8] 89.6 µM | [9] 79.5 µM | [14] 72.8 µM | [15] 83.5 µM | [16] 79.4 µM
inactive: [5] | [7] | [10] | [11] | [13] | HGF (gene 3082)

Nc1ccc(-c2ccc(N)cc2)cc1
active: [7] 8.3 µM | [8] 1.44 µM
inactive: [1] | [2] | [3] | [4] | [5] | CYP3A5 (gene 1577) | [6] | [9] | [10] | [11] | [12] | [13] | [14] | [15] | [16] | HGF (gene 3082)
